# CYP2C9 act = increases human cytochrome P450 2C9 activity | recombinant CYP2C9, luciferin-H conversion, luminescence; active compounds read high; factor 1 = untreated enzyme, 0 = blocked | activation factor at 5 µM | 96,000 tested, 1.4% active | P11712 | AID 1024;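 active = activation factor of 2 or more for CYP2C9 at a 5 µM dose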;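 note: 0 = sulfaphenazole-blocked wells and 1 = vehicle-only wells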
# Target sequence (P11712 whole entry, looked up): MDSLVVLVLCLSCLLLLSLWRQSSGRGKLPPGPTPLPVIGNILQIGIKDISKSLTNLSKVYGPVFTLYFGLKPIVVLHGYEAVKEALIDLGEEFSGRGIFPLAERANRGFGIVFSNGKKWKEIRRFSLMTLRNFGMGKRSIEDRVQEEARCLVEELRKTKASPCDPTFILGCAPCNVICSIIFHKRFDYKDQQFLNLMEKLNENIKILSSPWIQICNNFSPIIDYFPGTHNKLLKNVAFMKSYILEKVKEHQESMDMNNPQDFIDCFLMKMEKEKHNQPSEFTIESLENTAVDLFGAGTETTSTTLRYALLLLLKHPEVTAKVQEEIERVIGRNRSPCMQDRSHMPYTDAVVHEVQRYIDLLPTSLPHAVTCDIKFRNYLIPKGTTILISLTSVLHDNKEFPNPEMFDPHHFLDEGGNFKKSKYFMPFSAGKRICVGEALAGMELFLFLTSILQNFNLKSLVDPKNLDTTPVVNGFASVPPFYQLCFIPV
# CYP2C9 inhib = human CYP2C9 inhibition. CYP2C9 Supersomes, luciferin-H conversion, luminescence. 96,000 tested, 20% active. P11712. inhibition, % at 5 µM. AID 777;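 active = blocking of liver enzyme CYP2C9 beyond about 50% at 5 µM, limit read from the data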
# PLK1 kinase inh = inhibitors of human PLK1 kinase; recombinant PLK1 kinase, TR-FRET peptide phosphorylation; inhibition, % at 10 µM; 97,000 tested, 0.53% active; AID 619;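 active = inhibition of 50% or more in the single-concentration screen; inactive = inhibition below 50%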;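 note: 0% = DMSO max control and 100% = H-89 dihydrochloride min control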
# CYP2C19 inhib = blocks human cytochrome P450 2C19. P33261. CYP2C19 Supersomes, luciferin-H EGE luminescence, 30 min. inhibition, % at 5 µM. 96,000 tested, 21% active. AID 778;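 active = CYP2C19 inhibition above a set limit at 5 µM in the primary screen, cut at about 50% in these data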;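 note: plate controls were negative control wells for no effect and 2.5 mM tranylcypromine positive control for full effect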
# CYP2C19 act = cytochrome P450 2C19 (human) activation; P33261; recombinant CYP2C19, luciferin-H EGE luminescence; active compounds read high; 0 = fully inhibited enzyme, 1 = untreated enzyme; activation factor at 5 µM; 96,000 tested, under 10 active; AID 1025;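 active = activation factor of at least 2 at 5 µM in the primary screen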;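 note: 0 = wells with 2.5 mM tranylcypromine and 1 = vehicle-only wells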
# Plk1 PBD FP = Plk1 (human) PBD binding inhibition; P53350; Plk1 PBD phosphopeptide binding, fluorescence polarization; inhibition, %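 (tested at about 20 µM)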; 97,000 tested, 0.13% active; AID 693; in the data active = inhibition above about 34%, passing the limit was not always enough
# The depositor's hits bear a star; . = no result given. Sampled rows, rich in hits. Any-hit rate of the full collection: about 28%.
SMILES,CYP2C9 act,CYP2C9 inhib,PLK1 kinase inh,CYP2C19 inhib,CYP2C19 act,Plk1 PBD FP
CCOC(=O)C(C)Sc1nc(-c2cccs2)ccc1C#N (configuration not stated),0,95.6*,-4.6,91.1*,0.1,-3.3
CCOC(=O)c1ccc2cccc(C)n2c1=O,0.3,74.4*,-8.2,87.5*,0.1,26.5
O=C(O)CSc1nnc(-c2cccs2)n1-c1ccc(Cl)cc1,1,4.4,-11.9,1.9,1,-10.8
COc1ccc2cc(C3(C)NC(=O)N(CC(=O)NCc4ccco4)C3=O)ccc2c1 (configuration not stated),0.8,23.5,-7.7,9.3,0.9,-50.7
CCOC(=O)Cc1csc(NC(=O)c2c(-c3c(F)cccc3Cl)noc2C)n1,0.3,70.5*,-6.8,51.4*,0.5,-0.7
O=C(CSc1nnc(-c2cccs2)n1-c1cccc(Cl)c1)c1cccc2c1OCCO2,0.2,84.9*,-25.4,72.0*,0.3,13.0
Cc1n[nH]c(=O)nc1N1CCc2ccccc2C1,1.3,-27.9,2.8,-7.1,1.1,-12.9
O=C(Nc1ccon1)c1cc(-c2ccccc2)nc2ccccc12,.,.,7.6,.,.,6.5
Cc1ccc2nc(SCC(=O)NC(=O)NCc3ccco3)[nH]c2c1,0.3,71.4*,.,80.3*,0.2,.
CCc1ccc(C(=O)CC2(O)C(=O)N(CN3CCOCC3)c3ccccc32)cc1 (configuration not stated),1.1,-6.7,-10.0,25.4,0.7,-0.4
Cc1cc(C)n2c(Nc3ccc4c(c3)OCCO4)c(-c3ccccc3)nc2n1,0.2,75.7*,1.2,35.9,0.6,-19.4
COc1ccc(NC(=O)NCc2ccccn2)cc1,.,.,-10.4,.,.,23.2
O=c1c2c3nc4ccccc4nc3n(CC3CCCO3)c2ncn1CCc1ccccc1 (configuration not stated),0.9,14.7,.,19.0,0.8,.
COc1ccc(Nc2c3c(c(C#N)c4nc5ccccc5n24)CCC3)cc1,1,2.2,-8.3,12.4,0.9,-17.5
COc1cc2c(cc1OC)C(c1ccccc1O)N(C1CC(=O)N(c3ccccc3)C1=O)CC2 (configuration not stated),0.8,16.8,-10.8,-6.3,1.1,3.6
CCCNC(=O)NC(=O)CN1C(=O)NC(C)(c2ccc(C)cc2)C1=O (configuration not stated),0.9,9.9,-1.2,11.5,0.9,3.7
O=C1CC(N2CCN(c3cccc(C(F)(F)F)c3)CC2)C(=O)N1c1ccccc1F (configuration not stated),0.2,84.5*,-3.1,46.7,0.5,2.6
COc1ccc(CCNC(=O)CC(NS(=O)(=O)c2ccc(NC(C)=O)cc2)C(C)C)cc1OC (configuration not stated),0.5,49.3,-1.5,-0.9,1,-8.4
Cc1c(/C=N/n2cnnc2)c2ccccc2n1CCOc1ccc(Cl)cc1,0.8,15.0,-4.8,24.6,0.8,7.6
Cc1cc(C)n(CC(O)COc2ccc(OCC(O)Cn3nc(C)cc3C)cc2)n1 (configuration not stated),.,.,-4.7,.,.,-16.6
CCCCNC(=O)c1cc2c(=O)n3cccc(C)c3nc2n(Cc2ccncc2)c1=N,0.6,44.2,-5.0,64.6*,0.4,22.6
CCOc1ccc(N2C(=O)Nc3ccccc3C2(O)C(=O)NCc2ccc3c(c2)OCO3)cc1 (configuration not stated),2.4*,-141.4,-5.8,18.8,0.8,-26.9
Cc1ccc(OC(C)C(=O)N2CCCc3ccccc32)cc1 (configuration not stated),0.6,44.2,-1.4,54.5*,0.5,16.0
c1ccc(-c2nc3ccccc3nc2N2CCOCC2)cc1,0.8,19.9,-3.6,52.4*,0.5,-9.7
Cc1onc(-c2c(Cl)cccc2Cl)c1C(=O)Nc1ccc2c(c1)OCO2,0.2,81.4*,-13.9,40.2,0.6,-11.2
SMILES,CYP2C9 act,CYP2C9 inhib,PLK1 kinase inh,CYP2C19 inhib,CYP2C19 act,Plk1 PBD FP
CCCCOC(=O)c1ccc(Nc2ncnc3nc[nH]c23)cc1,0.9,11.0,.,-15.7,1.2,.
O=C(CN1C(=O)c2ccccc2C1=O)OCN1C(=O)c2ccccc2C1=O,.,.,-16.0,.,.,24.8
CN=C(Nc1cc(Cl)ccc1Cl)SC1CC(=O)N(c2ccc(C(=O)OC)cc2)C1=O (configuration not stated),0,99.9*,-9.9,91.7*,0.1,-9.4
Cc1cc(NC(=O)C2COc3ccccc3O2)no1 (configuration not stated),0.6,38.4,.,60.6*,0.4,.
CCOC(=O)c1sc(NC(=O)CSc2nc(C)cc(-c3ccccc3)n2)c(C#N)c1C,0.5,45.9,-4.3,10.2,0.9,-16.2
NC(=O)CSc1nnc(-c2ccc(S(=O)(=O)N3CCCC3)cc2)n1CC1CCCO1 (configuration not stated),1,-4.5,-16.9,-7.4,1.1,-11.1
CC(C)(C)OC(=O)N1CCC[C@H]1c1nnc(SCc2ccccc2Cl)o1,0.6,37.2,3.9,32.7,0.7,-1.1
CCCC(=O)Nc1cc(OC)c(NC(=O)NC2CCCCC2)cc1OC,0.9,6.0,-4.5,-2.2,1,-0.6
CCCCN(C)C(=O)c1cc2cc3ccc(OC)cc3nc2s1,0.5,53.4*,-5.3,56.4*,0.4,-11.9
COCCCNC(=O)COc1ccc(-c2nccc(-c3ccccn3)n2)cc1,0.6,40.4,6.9,37.3,0.6,9.5
COc1ccc(-c2cc(C(=O)Nc3c(C)nn(Cc4ccccc4)c3C)no2)cc1,0.9,13.0,-10.3,26.3,0.7,21.4
O=[N+]([O-])c1ccc(Oc2ccc(F)cc2)c2ccncc12,0.5,49.8,-1.2,83.5*,0.2,-3.8
CCN(C1CCCCC1)S(=O)(=O)c1cc(C)ccc1OC,0.1,94.4*,-10.0,85.6*,0.1,5.5
COCCNC(=O)Cn1c(=O)n(C)c2ccccc21,1,3.0,-5.9,-3.3,1,-30.6
CC(C)(C)OC(=O)NCCc1nnc(SCC(=O)c2ccc(Cl)cc2)o1,0.3,69.9*,-6.8,77.0*,0.2,3.2
Cc1cc(NCCCn2ccnc2)n2nc(-c3ccc(F)cc3)cc2n1,0,98.0*,-6.7,97.2*,0,0.3
COc1ccc(NC(=O)CSc2nnc(-c3ccccc3)n2Cc2ccco2)cc1OC,0.7,28.5,-7.4,16.0,0.8,-11.0
CCOc1ccc2[nH]c(=O)c(C(c3nnnn3Cc3ccco3)N3CCC(C)CC3)cc2c1 (configuration not stated),0.6,39.5,-12.7,61.8*,0.4,9.2
Cc1noc(C)c1CSCC(=O)NC1=NCCS1,0.7,28.3,2.6,34.8,0.7,28.4
COc1ccc(SCC(=O)c2cc(C)c(OC(=S)N(C)C)c(C)c2)cc1,0.6,44.9,-3.5,87.2*,0.1,11.5
O=C(Nc1ccc(F)cc1)N1CCC(c2nc3c(nnn3Cc3cccc(Cl)c3)c(=O)[nH]2)CC1,0.3,65.7*,-6.2,35.3,0.6,-15.7
Cc1nc(C#N)c(NCc2ccc3c(c2)OCO3)o1,0.6,39.3,3.2,92.4*,0.1,19.9
